# Data as given in the supplement of paper PMC9492666.
# Structures can show the parent of a compound that is named as a salt.
# Test system: HCC1937
# Assay: relative cell viability, compound + erastin, vs DMSO (fraction of DMSO control); higher = less growth inhibition
# Details: 72 h
# 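Further: viability read by CCK-8 kit in 96-well plates, part of a combination screen pairing lipid-metabolism-targeting compounds with erastin.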
row,Compound,relative cell viability
1,CSc1ccc(C(=O)/C=C/c2cc(C)c(OC(C)(C)C(=O)O)c(C)c2)cc1 [Elafibranor] + CCOc1ccccc1-n1c(C(C)N2CCN(C(=O)COc3ccc(Cl)cc3)CC2)nc2ccccc2c1=O [erastin],0.858
2,Cc1nc2ccc(C(=O)N3CCC4(CC3)CC(=O)c3c(cnn3C(C)C)C4)cc2[nH]1 + CCOc1ccccc1-n1c(C(C)N2CCN(C(=O)COc3ccc(Cl)cc3)CC2)nc2ccccc2c1=O [erastin],0.619
3,CCCCCCCCCCC[C@@H](C[C@@H]1OC(=O)[C@H]1CCCCCC)OC(=O)[C@H](CC(C)C)NC=O [Orlistat] + CCOc1ccccc1-n1c(C(C)N2CCN(C(=O)COc3ccc(Cl)cc3)CC2)nc2ccccc2c1=O [erastin],0.725
4,COc1cc(N2CCN(C)CC2)ccc1Nc1ncc2c(n1)N(C1CCC1)C(=O)N(c1c(C)cccc1C)C2 + CCOc1ccccc1-n1c(C(C)N2CCN(C(=O)COc3ccc(Cl)cc3)CC2)nc2ccccc2c1=O [erastin],0.56
5,Cc1c(C(=O)NN2CCCCC2)nn(-c2ccc(Cl)cc2Cl)c1-c1ccc(Cl)cc1 [Rimonabant] + CCOc1ccccc1-n1c(C(C)N2CCN(C(=O)COc3ccc(Cl)cc3)CC2)nc2ccccc2c1=O [erastin],0.581
6,CC(C)(O)c1ccccc1CC[C@@H](SCC1(CC(=O)O)CC1)c1cccc(/C=C/c2ccc3ccc(Cl)cc3n2)c1 [Montelukast] + CCOc1ccccc1-n1c(C(C)N2CCN(C(=O)COc3ccc(Cl)cc3)CC2)nc2ccccc2c1=O [erastin],0.561
7,O=C(O)C(O)Cc1ccc(O)c(O)c1 (configuration not stated) [Sodium Danshensu] + CCOc1ccccc1-n1c(C(C)N2CCN(C(=O)COc3ccc(Cl)cc3)CC2)nc2ccccc2c1=O [erastin],0.746
8,Cc1coc2c1C(=O)C(=O)c1c-2ccc2c(C)cccc12 [Tanshinone I] + CCOc1ccccc1-n1c(C(C)N2CCN(C(=O)COc3ccc(Cl)cc3)CC2)nc2ccccc2c1=O [erastin],0.226
9,O=C(O)CCCc1cc2cc(Cl)ccc2n1S(=O)(=O)c1ccc2ncsc2c1 [Lanifibranor] + CCOc1ccccc1-n1c(C(C)N2CCN(C(=O)COc3ccc(Cl)cc3)CC2)nc2ccccc2c1=O [erastin],0.672
10,COc1cc(O)c2c(c1)O[C@H](c1ccc(O)cc1)CC2=O [Sakuranetin] + CCOc1ccccc1-n1c(C(C)N2CCN(C(=O)COc3ccc(Cl)cc3)CC2)nc2ccccc2c1=O [erastin],0.648
11,O=c1c(O[C@@H]2O[C@H](CO)[C@@H](O)[C@H](O)[C@H]2O)c(-c2ccc(O)cc2)oc2cc(O)cc(O)c12 [Astragalin] + CCOc1ccccc1-n1c(C(C)N2CCN(C(=O)COc3ccc(Cl)cc3)CC2)nc2ccccc2c1=O [erastin],0.584
12,O=C(O)c1cc(F)c2nc(N3[C@@H]4CC[C@H]3C[C@@H](OCc3c(-c5ccccc5OC(F)(F)F)noc3C3CC3)C4)sc2c1 [Tropifexor] + CCOc1ccccc1-n1c(C(C)N2CCN(C(=O)COc3ccc(Cl)cc3)CC2)nc2ccccc2c1=O [erastin],0.658
13,CC(C)=CCC[C@](C)(O)[C@H]1CC[C@]2(C)[C@@H]1[C@H](O)C[C@@H]1[C@@]3(C)CC[C@H](O)C(C)(C)[C@@H]3[C@@H](O[C@@H]3O[C@H](CO)[C@@H](O)[C@H](O)[C@H]3O)C[C@]12C [Ginsenoside Rh1] + CCOc1ccccc1-n1c(C(C)N2CCN(C(=O)COc3ccc(Cl)cc3)CC2)nc2ccccc2c1=O [erastin],0.679
14,CN(C)CCOC(=O)COc1ccc(Cl)cc1 [Meclofenoxate hydrochloride] + CCOc1ccccc1-n1c(C(C)N2CCN(C(=O)COc3ccc(Cl)cc3)CC2)nc2ccccc2c1=O [erastin],0.693
15,CCCCCCCCCCCCCCOc1ccc(C(=O)O)o1 + CCOc1ccccc1-n1c(C(C)N2CCN(C(=O)COc3ccc(Cl)cc3)CC2)nc2ccccc2c1=O [erastin],0.56
16,Cc1cnc(C(=O)NCCc2ccc(S(=O)(=O)NC(=O)NC3CCCCC3)cc2)cn1 [Glipizide] + CCOc1ccccc1-n1c(C(C)N2CCN(C(=O)COc3ccc(Cl)cc3)CC2)nc2ccccc2c1=O [erastin],0.732
17,CCCc1cc(-c2nc(-c3ccc(NS(C)(=O)=O)cc3)cs2)ccn1 + CCOc1ccccc1-n1c(C(C)N2CCN(C(=O)COc3ccc(Cl)cc3)CC2)nc2ccccc2c1=O [erastin],0.394
